Measured values from PubChem BioAssay (NCI).
About 83,000 compounds went through this panel and 20% of them were active in at least one assay; those are over-represented in the sample as a whole.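 Values shown are percent growth following 48 h exposure of cells in 96-well plates to a single concentration of compound; below 10 was considered active.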 Values without a mark were called inactive. Activity calls are given as the source filed them.

Columns and labels:
Experiment in all cases: NCI-60 one-dose screen, 48 h (100 = growth as untreated, 0 = no growth, -100 = all killed)
Conditions in all cases: 10 µM unless noted
[1] = system: T-47D breast
[2] = system: BT-549 breast
[3] = system: MDA-MB-435 melanoma
[4] = system: SW-620 colon
[5] = system: MCF7 breast
[6] = system: HCT-116 colon
[7] = system: HCC-2998 colon
[8] = system: KM12 colon

Compound | growth [1] | growth [2] | growth [3] | growth [4] | growth [5] | growth [6] | growth [7] | growth [8]
COC(=O)c1cc(=O)nc(N/N=C/c2ccco2)s1 | 87.8% | 109% | 114% | 108% | 39.5% | 93.8% | 102% | 101%
COc1cc(-c2nc(-c3nc4ccc(Cl)cc4[nH]3)cc3c2[nH]c2ccccc23)cc(OC)c1OC | 54.2% | 70.8% | 75.5% | 96.2% | 47.9% | 58.7% | 68.7% | 71%
COc1ccc(Nc2nn3c(-c4ccccc4)cc(-c4ccccc4)nc3c2C(N)=O)c(OC)c1 | 34.9% | 46.5% | 57.5% | 57.2% | 46.7% | 21.5% | 86.9% | 51.1%
C/C(=N/NC(=S)Nc1ccccc1)c1nc2ccc(Cl)cc2[nH]1 | -68.3% (active) | -94.9% (active) | -84.5% (active) | -76.9% (active) | -85.4% (active) | -27% (active) | -89.9% (active) | -82.5% (active)
O=C1/C(=C/c2ccccc2)CN(C(=O)CCN2CCC(=NO)CC2)C/C1=C\c1ccccc1 | -2.11% (active) | 2.46% (active) | -58.1% (active) | -52% (active) | -21.5% (active) | -68.7% (active) | -65.5% (active) | -63.1% (active)
Cc1ccc2ccccc2c1C[n+]1ccccc1 | 109% | 79.8% | 102% | 99.7% | 93.9% | 101% | 95.2% | 87.8%
COc1ccc2[nH]c(=O)c(/C=N/Nc3nc(-c4ccccc4)cs3)c(O)c2c1 | 72.6% | 60.8% | 79.3% | 67.2% | 67.2% | 50.8% | 77.6% | 69.3%
OB(O)c1cccc(-c2nc3ccc4[nH]ncc4c3c3c2CCCC3)c1F | 54.1% | 30.2% | 44.4% | 35.1% | 62.5% | 20.9% | 71.4% | 28.7%
N[C@H]1CN(C(=O)c2cc3cc(Br)c(F)c(F)c3[nH]2)C[C@@H]1O | 91.3% | 89.5% | 99.2% | 101% | 89.3% | 93.6% | 93.3% | 104%
O=C(Nc1ccncc1)C(=O)c1cn(S(=O)(=O)c2ccccc2F)c2ccccc12 | 41.8% | 39.1% | 3.81% (active) | 15.6% | 21.5% | 20.4% | 57.2% | 19.2%
CCCCC(CC)OC(=O)C(Br)CC (stereo unspecified) | 103% | 100% | 109% | 114% | 102% | 101% | 104% | 101%
COc1ccc(Nc2ncccc2C(=O)NCc2cn(Cc3cccc(Oc4ccccc4)c3)nn2)cc1 | 50.5% | 53.1% | -16.3% (active) | 24.6% | 20% | 23.3% | 41.7% | 20.2%
O=C(O)COc1ccc(-c2cssc2=S)cc1 | 95.5% | 116% | 102% | 107% | 93.2% | 109% | 125% | 109%
O=C(c1ccccc1)C1OC1c1ccc([N+](=O)[O-])cc1 (stereo unspecified) | 52.6% | 68.5% | 39% | 9.23% (active) | 64.1% | 13.7% | 115% | 62.6%
COc1cc([N+](=O)[O-])c2ncccc2c1O | 94.8% | 86.9% | 51.8% | 58.6% | 49% | 76.7% | 26.2% | -2.23% (active)
Fc1ccc(Nc2ncnc3ccc(-c4cnc5[nH]ccc5c4)cc23)cc1Cl | -35.3% (active) | 20.3% | 51.8% | 4.35% (active) | 9.34% (active) | -36.3% (active) | 34% | 23.3%

Compound | growth [1] | growth [2] | growth [3] | growth [4] | growth [5] | growth [6] | growth [7] | growth [8]
c1coc(CNc2ccnc(Nc3ccc(OCCN4CCCCC4)cc3)n2)c1 | 91.2% | 97.5% | 95.5% | 98.7% | 71.4% | 68.4% | 99.5% | 84.8%
CCCCCCCCCCCCCCCCCCNC(=O)[C@H]1CSC(c2cccs2)N1 (stereo partly specified) | -65.7% (active) | -77.4% (active) | -90.3% (active) | -65.5% (active) | -70.6% (active) | -89.6% (active) | -82.4% (active) | -70.9% (active)
Cc1ccc(S(=O)(=O)n2cc(C(=O)C(=O)N3CCOCC3)c3ccccc32)cc1 | 74.8% | 87.5% | 104% | 101% | 99.4% | 87.1% | 99.6% | 98.7%
COc1ccc(-c2nc3sccn3c2/C=C/C(=O)c2cc(F)cc(F)c2)cc1 | 40.5% | 127% | 94.2% | 53.9% | 20.3% | 53.7% | 51.3% | 84.3%
CC1CCC(C)N(C)C1 (stereo unspecified) | 96.9% | 87.6% | 111% | 113% | 96.5% | 97.9% | 85.2% | 110%
COc1ccc(-c2ccc(-c3ccc(C(=N)N)s3)s2)cc1Cl | 6.3% (active) | 94.9% | -81.4% (active) | -78.7% (active) | -66.2% (active) | -95.8% (active) | 9.04% (active) | -86.1% (active)
O=[N+]([O-])c1ccc(-c2cn(-c3ccccc3)c(-c3ccccc3)n2)cc1 | 65.9% | 96% | 100% | 95% | 74.4% | 87.1% | 104% | 94.4%
CC(C)(C)NCCC(O)c1cc2c(Cl)cc(Cl)cc2c2cc(C(F)(F)F)ccc12 (stereo unspecified) | -78.3% (active) | 69.6% | -74.4% (active) | -73.3% (active) | -81.3% (active) | -80.3% (active) | -83% (active) | -90.9% (active)
O=C(Oc1ccccc1[N+](=O)[O-])C1CCCN1C(=O)OCc1ccccc1 (stereo unspecified) | 110% | 89.6% | 104% | 105% | 95.6% | 87% | 101% | 107%
CN1CCN(CCCOc2ccc3nc(Nc4ccc(Cl)c(C(F)(F)F)c4)ccc3c2)CC1 | 76.7% | 102% | 59.6% | 0.0049% (active) | 27.1% | 26.3% | 6.68% (active) | 28.8%
Cc1ccc(-c2cc3nc(C(Cl)Cl)nc(-c4cccnc4)n3n2)cc1 | 37.9% | 73.4% | 1.09% (active) | 0.933% (active) | 41.5% | 6.32% (active) | -53.9% (active) | -35.4% (active)
CCCCCCCC[C@@H](O)CC(=O)N[C@@H](CC(N)=O)C(=O)N[C@@H](CCC(N)=O)C(=O)N[C@@H](CC(=O)c1cc(C)cc(O)c1C(=O)c1c(O)cccc1O)CC(C)C | -3.58% (active) | -1.45% (active) | -39.6% (active) | 18.3% | 29.9% | -9.35% (active) | -72.6% (active) | 1.64% (active)
COc1ccc(-c2cnnn2-c2nonc2-n2cccc2)cc1OC | 45.3% | 60.1% | -36.9% (active) | 27% | 30.4% | 35.6% | 62% | 31.7%
COC(=O)c1cccc2c1N(C)c1c(cccc1C(=O)OC)CC2 | 95.6% | 112% | 101% | 105% | 108% | 104% | 97.4% | 101%
C=C[C@@H]1C[C@H](O)Cc2ccccc2N1 | 118% | 113% | 107% | 105% | 105% | 113% | 99.6% | 109%
CCCCCCCC/C=C/CCCCCCCC1=NC(C)(C)CN1C(C)(C)CO | -10.2% (active) | 76.3% | -18.9% (active) | -85.1% (active) | -44.3% (active) | -99.4% (active) | -93.4% (active) | -91.5% (active)
